Reference: PubChem BioAssay (Tox21)
Records with an inconclusive call do not appear. Calls of active or inactive are those of the source. Unless noted, the call rests on the fitted dose curve; in most records, active means well fitted curve in the direction sought with a large enough effect in the repeat runs; inconclusive means weak or mixed curves; inactive means no such curve, though single readings can be large; an effect the other way counts as inactive or inconclusive.

Columns and labels:
[1] = A CellTox Green Cytotoxicity Assay to monitor cytotoxicity in HepG2 cells - 0 hour (AID 1224882); further: nearly all actives have a fitted effect of over 35% in size
In short: (§1)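 Cells and non-lytic dye reagent are dispensed together (600 HepG2 cells/well) and incubated 5 h before DMSO compound transfer. Kinetic fluorescence is then recorded in the same wells during 40 h at 37 C.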

[2] = A CellTox Green Cytotoxicity Assay to monitor cytotoxicity in HepG2 cells - 32 hour (AID 1224883); further: nearly all actives have a fitted effect of over 50% in size
In short: as §1

[3] = A CellTox Green Cytotoxicity Assay to monitor cytotoxicity in HEK293 cells - 8 hour (AID 1224884); further: nearly all actives have a fitted effect of over 35% in size
In short: (§2)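 Cells (HEK293, 600/well) and dye reagent are dispensed together. After 5 h at 37 C, 23 nL compound is pinned in. Plates stay at 37 C for 40 h with fluorescence read at 0h, 8h, 16h, 24h, 32h and 40h.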

[4] = qHTS RealTime-Glo MT Cell Viability Assay in HepG2 cells - 16 hour (AID 1224885); further: nearly all actives have a fitted effect of over 50% in size
In short: (§3)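 Viability was tracked continuously by NanoLuc luminescence from prosubstrate reduced by living HepG2 cells, at successive time points over 40 h of compound exposure. Cells with reagent were preincubated 5 h at 37 °C before compound addition.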

[5] = qHTS RealTime-Glo MT Cell Viability Assay in HEK293 cells - 24 hour (AID 1224886); further: top concentration of the series differs between compounds; nearly all actives have a fitted effect of over 50% in size
In short: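 Viability tracked continuously by luminescence as live cells reduce a prosubstrate for NanoLuc; HEK293 cells preincubated 5 h, compound-treated at 37 C, and read at 0, 8, 16, 24, 32 and 40 h.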

[6] = qHTS RealTime-Glo MT Cell Viability Assay in HEK293 cells - 8 hour (AID 1224887); further: top concentration of the series differs between compounds; nearly all actives have a fitted effect of over 50% in size
In short: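 Real-time viability in HEK293: signal arises when living cells convert a prosubstrate for NanoLuc in the medium, so luminescence tracks viable cell number. Compound (23 nL, DMSO) added 5 h post-seeding; kinetic reads at 0–40 h, 37 C.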

[7] = A CellTox Green Cytotoxicity Assay to monitor cytotoxicity in HEK293 cells - 16 hour (AID 1224888); further: nearly all actives have a fitted effect of over 35% in size
In short: as §2

[8] = qHTS RealTime-Glo MT Cell Viability Assay in HepG2 cells - 0 hour (AID 1224889); further: nearly all actives have a fitted effect of over 50% in size
In short: as §3

[9] = A CellTox Green Cytotoxicity Assay to monitor cytotoxicity in HepG2 cells - 8 hour (AID 1224890); further: nearly all actives have a fitted effect of over 45% in size
In short: as §1

[10] = qHTS assay to identify small molecule antagonists of the estrogen receptor alpha (ER-alpha) signaling pathway using the BG1 cell line in the presence of 0.1 nM 17-beta-estradiol - cell viability counter screen (AID 1259241); further: nearly all actives have a fitted effect of over 40% in size
In short: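 Following 5 days in phenol red-free medium with charcoal-stripped serum, VM7Luc4E2 cells received test compounds alongside 0.1 nM 17beta-estradiol (final) at 37C for 22 hr. Live cells were then quantified via protease-substrate fluorescence.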

[11] = qHTS assay to identify small molecule antagonists of the androgen receptor (AR) signaling pathway using the MDA cell line in the presence of 0.5 nM R1881 - cell viability counter screen (AID 1259242); further: nearly all actives have a fitted effect of over 45% in size
In short: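 Steps: plate MDA-kb2 cells, rest 5 hr at 37C without CO2; pin in compounds in DMSO; add R1881 to 0.5 nM final; incubate 16 hr; add CellTiter-Fluor, 30 min; read fluorescence.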

[12] = qHTS assay to identify small molecule HDAC inhibitors (AID 1259364);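 further: wild-type HCT-116 cells with endogenous class I/II HDAC activity; top concentration of the series differs between compounds; nearly all actives have a fitted effect of over 45% in size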
In short: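 Cells (HCT-116, wild type) are seeded at 1,500 per well, incubated overnight, treated with compound in DMSO for 2 hr, then developed with HDAC-Glo I/II reagent for 30 min at room temperature.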

[13] = qHTS assay to identify small molecule HDAC inhibitors - cell viability counter screen (AID 1259365)
In short: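 HCT-116 wild-type, overnight attachment; 2hr drug exposure, 37C; CellTiter-Glo luminescent ATP readout after 30min RT.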

[14] = qHTS assay to identify small molecule antagonists of the sonic hedgehog signaling (Shh) pathway - cell viability counter screen (AID 1259367); further: nearly all actives have a fitted effect of over 55% in size
In short: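 Viability was read by CellTiter-Fluor fluorescence in the same wells, reagent added 23 hr into compound treatment and incubated 1 hr at 37C. The 3T3 Gli1-Luc reporter cells (2,000/well) received conditioned medium after compound and ran 24 hr.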

[15] = qHTS assay to identify small molecule agonists of the sonic hedgehog signaling (Shh) pathway (AID 1259368; calls by dose curve;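 further: NIH/3T3-derived 3T3Gli1-Luc cells carrying a stable Gli1-driven firefly luciferase reporter; series mostly up to about 92 µM; nearly all actives have a fitted effect of over 15% in size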)
In short: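 Cells of a mouse NIH/3T3 clone stably expressing luciferase under the Gli1 transcriptional response element are exposed to test chemicals for 24 hr at 37 C. Pathway activation is detected as a rise in luminescence.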

[16] = qHTS assay to identify small molecule antagonists of the sonic hedgehog signaling (Shh) pathway (AID 1259369; calls by dose curve; further: nearly all actives have a fitted effect of over 45% in size)
In short: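 Cells are plated and held 4hr at 37 C, compounds (DMSO) are pinned in, conditioned medium is added to stimulate the pathway, and after 24hr luciferase reagent is added for 30min before luminescence is read.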

[17] = qHTS assay to identify small molecule phospholipidosis (PLD) inducers (AID 1259344; active means well fitted curve in the direction sought with a large enough effect; an effect the other way counts as inactive or inconclusive)
In short: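 Phospholipid accumulation was scored by imaging: fixed, Hoechst-counterstained HepG2 cells stained with LipidTOX Red after 24 h compound exposure at 37 C. Read-outs were pit count and pit intensity per well or per cell, with amiodarone and DMSO controls.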

[18] = qHTS assay to identify small molecule agonists of the sonic hedgehog signaling (Shh) pathway - cell viability counter screen (AID 1259366); further: nearly all actives have a fitted effect of over 50% in size
In short: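 Compounds in DMSO were pin-transferred onto 3T3 Gli1-Luc cells that had settled 4hr; plates then stood 24hr at 37C and 5% CO2. One hour before the end, CellTiter-Fluor was added and fluorescence recorded.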

[19] = molecular target: Androgen receptor (Homo sapiens) (UniProt P10275); assay: qHTS assay to identify small molecule antagonists of the androgen receptor (AR) signaling pathway using the MDA cell line in the presence of 0.5 nM R1881 (AID 1259243); further: nearly all actives have a fitted effect of over 50% in size
In short: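 Stably transfected MDA-kb2 cells express luciferase from an MMTV promoter bearing both AR and GR response elements. Compounds plus 0.5 nM R1881 (final) were incubated 16 hr at 37C without CO2, then luminescence measured.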

[20] = molecular target: Estrogen receptor (Homo sapiens) (UniProt P03372); assay: qHTS assay to identify small molecule antagonists of the estrogen receptor alpha (ER-alpha) signaling pathway using the BG1 cell line in the presence of 0.1 nM 17-beta-estradiol (AID 1259244); further: nearly all actives have a fitted effect of over 50% in size
In short: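 Antagonist mode: compounds in DMSO are pinned onto VM7Luc4E2 reporter cells, 0.1 nM final 17beta-estradiol is added, and after 22 h at 37C luciferase luminescence is measured with ONE-Glo.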

Measured: Potency

Sequence of Estrogen receptor (Homo sapiens) (P03372 whole entry, looked up): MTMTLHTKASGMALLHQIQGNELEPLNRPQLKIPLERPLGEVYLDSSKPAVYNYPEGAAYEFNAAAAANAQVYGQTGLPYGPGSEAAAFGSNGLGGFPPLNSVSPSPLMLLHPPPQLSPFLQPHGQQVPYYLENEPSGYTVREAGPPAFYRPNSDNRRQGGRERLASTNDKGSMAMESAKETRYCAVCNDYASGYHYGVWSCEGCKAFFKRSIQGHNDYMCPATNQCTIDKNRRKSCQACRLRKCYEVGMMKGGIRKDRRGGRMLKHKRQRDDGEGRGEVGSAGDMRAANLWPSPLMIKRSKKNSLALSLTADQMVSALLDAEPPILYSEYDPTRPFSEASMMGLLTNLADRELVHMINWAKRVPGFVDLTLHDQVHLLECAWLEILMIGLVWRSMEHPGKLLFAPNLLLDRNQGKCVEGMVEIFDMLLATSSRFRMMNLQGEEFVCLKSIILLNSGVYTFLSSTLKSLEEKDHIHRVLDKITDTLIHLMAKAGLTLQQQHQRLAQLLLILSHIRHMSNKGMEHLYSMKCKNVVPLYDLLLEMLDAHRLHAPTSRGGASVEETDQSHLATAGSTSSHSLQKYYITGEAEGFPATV
Sequence of Androgen receptor (Homo sapiens) (P10275 whole entry, looked up): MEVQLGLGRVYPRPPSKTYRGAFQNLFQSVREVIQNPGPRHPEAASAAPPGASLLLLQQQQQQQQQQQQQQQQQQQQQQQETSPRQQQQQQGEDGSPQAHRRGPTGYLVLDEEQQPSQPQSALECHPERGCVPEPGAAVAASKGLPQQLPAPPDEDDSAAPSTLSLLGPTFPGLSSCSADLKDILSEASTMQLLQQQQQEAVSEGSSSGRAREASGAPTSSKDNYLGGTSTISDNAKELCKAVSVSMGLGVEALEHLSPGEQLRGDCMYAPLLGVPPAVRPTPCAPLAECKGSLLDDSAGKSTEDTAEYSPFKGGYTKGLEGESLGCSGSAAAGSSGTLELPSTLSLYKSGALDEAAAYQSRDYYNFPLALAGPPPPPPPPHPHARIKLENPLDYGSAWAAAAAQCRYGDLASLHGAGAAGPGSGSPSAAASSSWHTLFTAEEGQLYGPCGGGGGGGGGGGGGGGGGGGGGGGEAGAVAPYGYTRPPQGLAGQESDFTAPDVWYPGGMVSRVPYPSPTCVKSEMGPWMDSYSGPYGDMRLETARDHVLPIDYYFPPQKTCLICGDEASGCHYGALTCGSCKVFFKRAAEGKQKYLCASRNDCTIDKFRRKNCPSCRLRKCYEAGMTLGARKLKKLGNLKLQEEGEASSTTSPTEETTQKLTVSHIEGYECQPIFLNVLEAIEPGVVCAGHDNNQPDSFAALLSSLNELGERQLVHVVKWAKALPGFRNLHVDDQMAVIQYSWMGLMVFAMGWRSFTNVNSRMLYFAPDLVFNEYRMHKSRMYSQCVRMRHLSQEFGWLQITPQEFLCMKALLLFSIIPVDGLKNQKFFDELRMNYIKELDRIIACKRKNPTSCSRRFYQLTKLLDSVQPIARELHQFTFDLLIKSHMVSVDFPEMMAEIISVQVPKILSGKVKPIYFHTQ

CCCCC(CC)(CO)CO
not listed: [17] | [18] | [19] | [20]
inactive: all other assays above

CC(=O)Nc1ccc(/C=N/NC(N)=S)cc1
not listed: [4] | [18] | [19] | [20]
inactive: all other assays above

Cc1ccccn1
not listed: [5] | [19] | [20]
inactive: all other assays above

CC(C)(Oc1ccc(Cl)cc1)C(=O)OCCCOC(=O)C(C)(C)Oc1ccc(Cl)cc1
not listed: [5] | [6] | [10] | [17] | [18] | [20]
inactive: all other assays above

Cc1c(Cn2ccnc2)c2ccccc2n1CCC(=O)O
not listed: [5] | [19] | [20]
inactive: all other assays above

Cc1ccccc1N=Nc1ccc(N=Nc2c(O)ccc3ccccc23)c(C)c1
not listed: [4] | [14] | [19]
inactive: all other assays above

C=C(C)C(=O)OCCN(C)C
not listed: [5] | [17] | [19] | [20]
inactive: all other assays above
